RMI FANCM FP: inhibitors of human RMI core complex binding to FANCM MM2; Fluorescence polarization, RMI core complex with F-MM2 peptide; hits give low values; FP signal (polarization) at 33 µM; 0.58% of 70,000 active; AID 1159607; in the data active = FP signal below about 40
* = called active by the depositor; ! = not confirmed by another sample. The full list was thinned out, with hits kept by preference.

SMILES	RMI FANCM FP
O=C(NCC1COC2(CCCC2)O1)c1cc2ccccc2oc1=O (stereo not given)	53
CCCn1c(=NC(=O)COc2ccccc2)sc2cc(S(C)(=O)=O)ccc21	77
O=C(CCCSc1ccc(NC(=O)c2ccc(F)cc2)nn1)NCc1cccs1	124
Cc1cc(Nc2ccc(S(=O)(=O)Nc3nccs3)cc2)c2ccc(C(F)(F)F)cc2n1	60
Oc1c(Cl)cc(Cl)cc1C=Nc1cccc2cccnc12	27*
Cc1nc(-n2nc(-c3cccs3)cc2NC(=O)c2cc3ccccc3o2)[nH]c(=O)c1C	64
N#CC(C#N)=C1CCC(=C(C#N)C#N)CC1	31*
O=C(Nc1ccc2c(c1)OCO2)C1CCCN(c2ccc(-c3ccco3)nn2)C1 (stereo not given)	57
CC(C)(C)[C@]1(O)CCN2C[C@H]3c4ccccc4CCc4cccc(c43)[C@@H]2C1	43*!
O=C(Nc1c[nH]c2ccccc12)N1CCC(Cc2ccccc2)CC1	53
CCC(CC)COC(=O)C(C#N)c1nc2ccccc2nc1N1CCCCC1 (stereo not given)	48
COC(=O)/C(C#N)=C/c1ccc(SC)s1	32*
Cc1nc(-n2nc(-c3ccco3)cc2NC(=O)c2ccco2)[nH]c(=O)c1C	46
NC(=O)C1CCN(CCOc2ccc(-c3[nH]ncc3-c3ccccc3)c(O)c2)CC1	58
O=C(N=Nc1c(O)[nH]c2ccc([N+](=O)[O-])cc12)c1ccncc1	62
CCOc1ccccc1N1C(=O)/C(=C/C=C/c2ccco2)SC1=S	14*
Cc1ccc(-c2cn3c(CC(=O)NCc4cccs4)csc3n2)cc1	65
NC[C@@H]1O[C@H](O[C@H]2[C@@H](O)[C@H](O[C@@H]3[C@@H](O)[C@H](N)C[C@H](N)[C@H]3OC3O[C@H](CO)[C@@H](O)[C@H](O)[C@H]3N)O[C@@H]2CO)[C@H](N)[C@@H](O)[C@@H]1O (stereo not given in full)	4*
COc1ccc(C(=O)c2c(N)c(-c3nc(-c4ccc(F)cc4)cs3)c3ccccn23)cc1	62
CCC(C)NC(=O)c1cnc2ccc(C)cn2c1=O (stereo not given)	57
N#CCCSc1ccccc1NC(=O)c1ccc(Cl)s1	59
Cn1cccc1/C=C(/C#N)c1nc(-c2cccs2)cs1	12
N/C(=N/O)c1ccc(OCc2ccccc2)cc1	54
CCOc1ccc(S(=O)(=O)Nc2ccc3c(c2)OCC(C)(C)C(=O)N3CCC(C)C)cc1F	68
CS(=O)(=O)N1CCN(Cc2nc(-c3cccs3)cs2)CC1	59
SMILES	RMI FANCM FP
CCOC(=O)c1c(C)oc2c(F)c(F)c(F)c(F)c12	62
COC(=O)c1sccc1N/C=C(\C#N)C(=O)c1cccc(CSc2ccc(Cl)cc2)c1	7*
COc1ccc(CCS(=O)(=O)NCC2CCN(Cc3ccccc3)CC2)cc1	77
NC(=O)c1ccc[n+](CC(=O)c2ccc3c(c2)Cc2ccccc2-3)c1	71
COC(=O)c1c(NC(=O)CN2CCCCCC2)sc2c1CCCC2	73
CC(=O)ON1C(=O)c2cccc3c([N+](=O)[O-])ccc(c23)C1=O	-6*
COC(=O)C1=C(C)Nc2[nH]ncc2C1c1ccccc1 (stereo not given)	69
C[N+](C)(C)CCSSCC[N+](C)(C)C	59
O=C(Nc1ccc(F)c(Cl)c1)C1CCN(c2ccc(-c3ccco3)nn2)CC1	74
Cc1nc(-n2nc(-c3ccco3)cc2NC(=O)c2ccc(Br)o2)[nH]c(=O)c1C	39*
Cc1ccccc1-c1ccc(N2CCN(C(=O)Cc3ccc(F)cc3)CC2)nn1	71
O=C(O)c1cccc(Cl)c1C(=O)O	58
CCOc1ccc(-c2cc(=O)n(CC(=O)NCc3ccc(F)cc3)cn2)cc1	93
C/C(=N\Nc1ccc([N+](=O)[O-])cc1[N+](=O)[O-])C1=C(O)c2ccccc2C1=O	58
C/C=C\C(=O)NCc1ccc2[nH]c3c(c2c1)CCCC3	14*
CCN(CC)CCN(C(=O)c1ccc(S(=O)(=O)N(CC)c2ccccc2)cc1)c1nc2ccc(C)cc2s1	101
CCOC(=O)c1ccc(N=Cc2ccccn2)cc1	51
CC(=O)N1CCCc2ccc([N+](=O)[O-])cc21	70
Cc1nn2c(N)csc2nc1=O	19*
COc1ccc(Cc2nc3ccccc3[nH]2)cc1	62
Cc1[nH]c2ccccc2c1C(Nc1ccccc1F)c1ccccn1 (stereo not given)	97
Cc1nccc(-c2sc(-c3cccs3)nc2C)n1	55
COc1ccc(-c2c(C#N)c(N)nc3c2CN(C)CC3)c(OC)c1OC	-4*
COC(=O)c1sc2ccccc2c1NC(=O)c1cc(Cl)sc1Cl	30*
CCCCC(=O)Nc1nc2c(C)ccc(C)c2s1	62
SMILES	RMI FANCM FP
CC1CC(C)CN(S(=O)(=O)c2cc3c4c(c2)CCC(=O)N4CCC3)C1 (stereo not given)	54
COc1cccc(C(=O)Nc2cc(-c3ccco3)nn2-c2nc(C)c(C)c(=O)[nH]2)c1OC	56
COC(=O)c1sc(-c2ccccc2)cc1NC(=O)c1ccccc1Cl	61
COc1ccc(CC(=O)NCC(c2ccsc2)N2CCCC2)cc1 (stereo not given)	64
O=c1cc(O)c2cc(Cl)ccc2o1	57
CCOC(=O)c1c(-c2ccccc2)oc2c1cc(OC(=O)c1cc(OC)cc(OC)c1)c1ccccc12	54
O=C(CS(=O)(=O)c1ccc(Cl)cc1)Nc1ccc(F)c(F)c1F	57
Clc1cc(Cl)cc(C=NCc2ccccc2)c1	21*
Cc1cc(=O)n2c3ccccc3n(CC(O)CN3CCC(Cc4ccccc4)CC3)c2c1C#N (stereo not given)	73
CC(=O)N1CCc2c(sc(NC(=O)CCSc3ccc(C)cc3)c2C(N)=O)C1	56
Cc1cc(F)ccc1S(=O)(=O)Nc1ccc2c(c1)CN(C(=O)C1CC1)CC2	66
CCC(=O)NCCOc1ccc2nnc(-c3ccc(OC)cc3)n2n1	67
C(=NCCc1ccccc1)c1ccccc1	49
COCC(=O)NCCOc1ccc2nnc(-c3ccccc3)n2n1	26*
Cc1cccc(N2C(=O)/C(=C/C=C/c3ccco3)SC2=S)c1C	9*
CN1C(=O)c2cccc(NC(=O)c3c(F)cccc3Cl)c2C1=O	69
COc1ccc(CCS(=O)(=O)Nc2ccc3c(c2)C(=O)N(C)CCO3)cc1	65
NS(=O)(=O)c1ccc(N=Cc2cc(Br)ccc2O)cc1	48
Cc1ccc(OCCN2CCN(c3c4c(c(C#N)c5nc6ccccc6n35)CCCC4)CC2)cc1	62
O=c1/c(=C\c2ccc(Cl)cc2)sc2nc(-c3ccc(Cl)cc3)nn12	59
NC(=O)C1Cc2ccccc2N1C(=O)CCCN1C(=O)c2ccccc2C1=O (stereo not given)	51
CCN1CCc2c(sc(NC(=O)c3ccnn3C)c2C(N)=O)C1	68
O=C(c1cccc(Oc2ccccc2)c1)N(Cc1cccnc1)c1nc2cc3c(cc2s1)OCCO3	66
NC(=O)Cc1nc(-c2ccncc2)n[nH]1	60
Cc1cc(C)c(NC(=O)/C(C#N)=C\c2ccc(C)o2)c(C)c1	60
SMILES	RMI FANCM FP
O=C(NCCCn1nc(-c2ccc(Cl)cc2)ccc1=O)c1ccco1	67
O=c1/c(=C/c2ccccc2)sc2nnc(-c3ccc(Cl)cc3)n12	52
Cc1ccc(S(=O)(=O)NN2C(=O)c3ccccc3NC2c2cc(Br)ccc2O)cc1 (stereo not given)	53
COc1cc(C(=O)O/N=C\c2ccccc2OC(F)(F)F)cc(OC)c1OC	50
O=C(NCc1ccc(Cl)cc1)C(=O)NCC1CCN(C2CCCC2)CC1	73
S=c1sc2ccccc2n1CN1CCN(Cc2ccccc2)CC1	58
COc1ccc2nc(-c3ccc(C)c(NC(=O)c4cccc(Cl)c4)c3)cn2n1	110
CC(C)=NNC(=O)/C=C\C(=O)O	61
CCOC(=O)c1ccc(NNC(=S)Nc2ccccc2C)cc1	50

Compound activity (PubChem BioAssay)
